According to PubChem BioAssay:
Several values for one entry are separate records, joined by “and”; a condition that tells them apart may be missing. Equal values may be shown once. Activity calls are given as the source filed them. Rule as the data show it, unless noted: active = parasite load remaining mostly below about 12% (no sharp cut-off); inactive = mostly above about 10%.

Experiments:
[1] = liver-stage malaria parasite growth inhibition, primary screen, cell-based, HepG2, luciferase luminescence, HepG2 viability (AID 624349);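 also: 100% = mean of DMSO negative control wells on the same plate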; conditions: P. berghei liver stage in HepG2, luciferase luminescence, concentration not given here; parasite load remaining: stronger effect = lower value; viability: measured here: HepG2 viability without parasites
[2] = sensitizers of A549 cells to miR-34 induction, primary screen, imaging, A549 dox-inducible miR-34, nuclei and caspase counts (AID 1347080;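 active = compounds whose cell count with miR-34 switched on is under 0.7 times the count with it off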); conditions: A549 miR-34 inducible, Hoechst nuclei count, 48 h
[3] = inhibitors of Cryptococcus chitosan production, flow cytometry, Cibacron Brilliant Red staining (AID 1347148; call rule not given here;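 also: compound exposure lasted three days at 37 degrees C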); conditions: Cryptococcus neoformans chitosan, stronger effect = lower value; at 10 µM unless noted
[4] = stronger effect = lower value, cell number ratio, induced over uninduced
[5] = measured here: relative caspase fold change +Dox/-Dox
[6] = measured here: total cells with miR-34 induction, stronger effect = lower value
[7] = measured here: total cells without miR-34 induction

Compound	parasite load remaining [1]	viability [1]	fold change [2, 4]	fold change [2, 5]	cell count [2, 6]	cell count [2, 7]	fold fluorescence [3]
CCC1OC(=O)[C@H](C)C(=O)[C@H](C)[C@@H](OC2O[C@H](C)C[C@H](N(C)C)[C@H]2O)[C@](C)(OC)C[C@@H](C)C(=O)[C@H](C)[C@H]2N(CCCCn3cnc(-c4cccnc4)c3)C(=O)OC12C (some centres not stated)	141% (inactive) and 312% (inactive)	91.8% and 96.9%	0.904 (inactive)	2.11	11200	12400	
COc1c2ccoc2nc2c(OC)c(OC[C@@H](O)C(C)(C)O)ccc12	153% (inactive)	90.5%	0.816 (inactive)	1.39	8040	9850	
CCOCCOCCOCCOCCOCCOCCOCCOCCOCCO (tested in a mixture with another compound)	30.7% (inactive)	102%	0.959 (inactive)	1.63	11300	11800	
CNC(=O)[C@@H]1O[C@H](n2cnc3c(NCc4cccc(I)c4)ncnc32)C(O)[C@@H]1O (some centres not stated)							4.36 [at 98 µM] (inactive)
CCCCC[C@@H](O)/C=C/[C@H]1[C@@H]2C/C(=C/CCCC(=O)O)C[C@@H]2C[C@@H]1O							4.8 (inactive)
CCCCC[C@@H](O)/C=C/[C@H]1[C@H](C/C=C\CCCC(=O)O)[C@H](O)C[C@H]1O							4.85 (inactive)
CC(=O)OCC(=O)[C@@]1(O)CC[C@H]2[C@@H]3CCC4=CC(=O)CC[C@]4(C)C3(F)C(=O)C[C@@]21C (some centres not stated)	49% (inactive)	46.2%	0.875 (inactive)	1.05	6080	6960	
CCCCC/C=C\C[C@H](O)/C=C/C=C/C=C\[C@H](O)CCCC(=O)O							3.97 [at 1 µM] (inactive)
C=Cc1c(C)c2cc3nc(cc4[nH]c(cc5nc(cc1[nH]2)C(C)=C5CCC(=O)O)c(CCC(=O)O)c4C)[C@@]1(C)C3=CC=C(C(=O)OC)C1C(=O)OC (some centres not stated)	82.4% (inactive)	67.8%	0.97 (inactive)	1.04	9050	9330	
CCCCC[C@@H](O)CC[C@H]1[C@H](CCCCCCC(=O)O)C(=O)C[C@@H]1O							5.11 (inactive)
COc1cc2c(cc1OC)-c1[nH]nc(Nc3cccc(F)c3)c1C2	37% (inactive)	81.5%	1.05 (inactive)	1.72	1160	1100	
CC12CCC3c4ccc(OC(=O)c5ccccc5)cc4CCC3C1CCC2O (configuration not stated)	35.5% (inactive)	95.7%	0.833 (inactive)	2.66	9690	11600	
C[C@@H](COc1ccccc1)N(CCCl)Cc1ccccc1							6.47 [at 164.6 µM] (inactive)
CN1CC[C@]23c4ccccc4N[C@H]1[C@]21CCN(C)[C@H]3Nc2ccccc21	122% (inactive)	96.8%	0.926 (inactive)	1.16	9800	10600	
CC(=O)N[C@@H]1[C@@H](O[C@H](C)C(=O)O)[C@H](O)[C@@H](CO)O[C@@H]1O	112% (inactive)	105%	0.861 (inactive)	1.06	8610	10000	
COc1ccc(CCN(C)CCC[C@@](C#N)(c2cc(OC)c(OC)c(OC)c2)C(C)C)cc1OC							4.22 [at 103.2 µM] (inactive)
CNS(=O)(=O)c1ccc(NC(=O)c2ccccc2C(=O)O)cc1 (tested in a mixture with another compound)	59.7% (inactive)	106%	0.903 (inactive)	3.2	11500	12700	
CCCCC(C)(C)[C@@H](O)/C=C/[C@H]1[C@H](C/C=C\CCCC(=O)O)C(=O)C[C@@H]1O							4.79 (inactive)
CCCCCCCCCCCCCC[C@H](F)C(=O)O							6.01 (inactive)
C=CC[C@H]1/C=C(\C)C[C@@H](C)C[C@@H](OC)[C@@H]2O[C@](O)(C(=O)C(=O)N3CCCC[C@@H]3C(=O)O[C@@H](/C(C)=C/[C@H]3CC[C@H](O)[C@@H](OC)C3)[C@@H](C)[C@H](O)CC1=O)[C@@H](C)C[C@H]2OC							13.5 [at 62.2 µM] (inactive)
CCCCCCCCCCCCCCCCOC[C@@H](COP(=O)([O-])OCC[N+](C)(C)C)OC(=O)NC							5.1 (inactive)
c1ccc2c3c([nH]c2c1)[C@H]1C2CCC([C@@H]4CCCN[C@H]24)N1CC3 (some centres not stated)	89.2% (inactive)	93.6%	0.865 (inactive)	1.3	7540	8710	
